In the library only some 21% were active in any assay of this set; here they are far more common.
NS1 function inh: inhibitors of influenza NS1 protein function. 0.4% of 270,000 active. Potency, µM (titrated, usually from 46.1 µM). AID 2326; calls by dose curve; also: actives are rising curves; nearly all actives have a fitted effect of over 50% in size
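Recovery from NS1-induced slow growth read by OD600 in budding yeast switched to galactose assay medium (pH 6.0, -URA) at 1:100 dilution. Compound 23 nl per well; the matching strain lacking NS1 serves as control.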
Pf growth 96h: inhibits malaria parasite growth, 96 h. P. falciparum luciferase reporter growth, 96 h. Potency, µM (titrated, usually from 28.7 µM), actives largely listed as inhibitors. 6.9% of 320,000 active. AID 504834
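Two-generation exposure (96 h) targets delayed-death phenotype. Reporter parasites carrying integrated firefly luciferase, in red cells at 2% hematocrit and 0.05% parasitemia final, kept at 37 C, 5% CO2; luminescence loss indicates inhibition.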
Shiga toxin inh: inhibitors of Shiga toxin in Vero cells. 9.2% of 290,000 active. inhibition, % at 38.7 µM. Vero cells, Shiga toxin protein synthesis inhibition reporter; in the data active = inhibition mostly above about 28%, no sharp cut-off; inactive = mostly below about 43%
Pf growth 48h: P. falciparum growth inhibition at 48 hours (one generation); AID 504832; P. falciparum luciferase growth in erythrocytes, 48 h; Potency, µM (series often up to 28.7 µM), hits mostly inhibitors; 5.9% of 310,000 active
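Compounds are pin-transferred into medium, infected erythrocytes (2% hematocrit, 0.1% parasitemia final) are added, and plates sit one parasite generation at 37 C in 5% CO2. Detection reagent is then added and luminescence measured.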
Sm TGR block: blocks Schistosoma mansoni thioredoxin glutathione reductase | Q962Y6 | purified TGR, DTNB reduction, TNB absorbance 405 nm | Potency, µM (top dose mostly 114 µM), actives largely listed as inhibitors | 3% of 360,000 active; also: nearly all actives have a fitted effect of over 60% in size
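Kinetic colorimetric format: TGR-catalysed, NADPH-driven DTNB reduction monitored via TNB absorbance. Enzyme dispensed at 20 nM; compound exposure 15 min at room temperature before reaction start.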
CHX counter: counter-screen hit for Shiga toxin inhibitors, cycloheximide. AID 2314. max response, %. 12% of 300,000 active. cell reporter, cycloheximide protein synthesis inhibition counterscreen; in the data active = max response mostly above about 13%, no sharp cut-off; inactive = mostly below about 14%; also: read at 38.3 µM for the half of the compounds with a filed dose
A number is an active result; i = inactive; ? = inconclusive; nt = not tested or not shown; + = active, no number; [ ] = dose if it differs, or a comment. Unless noted, calls follow the shape of the dose curve; as a rule, active = well fitted curve in the direction sought with a large enough effect; inconclusive = small, poorly fitted or top-dose-only effect, or another doubt; inactive = no such curve, though single readings can be large; an effect the other way counts as inactive or inconclusive.

SMILES	NS1 function inh	Pf growth 96h	Shiga toxin inh	Pf growth 48h	Sm TGR block	CHX counter
NC(=O)c1c(NC(=O)C(=O)NCCCN2CCOCC2)sc2c1CCCC2	i	?	i	?	i	i
O=c1[nH]c(Cc2ccc(Cl)cc2)nc2ccccc12	i	i	i	i	nt	i
COc1ccc(NC(=O)n2nc(OC(=O)c3cccs3)cc2N)cc1	i	i	51	i	?	33
COC(=O)Cn1c(CN2CCN(c3ccc(OC)cc3)CC2)nc2c1c(=O)[nH]c(=O)n2C	nt	nt	nt	nt	i	nt
O=S(=O)(NCC(c1ccco1)S(=O)(=O)c1ccccc1)c1cc(F)ccc1F (centres undefined)	nt	nt	nt	nt	7.08µM	nt
Cc1cccc(N2C(=O)NC(=O)/C(=C\c3ccc(N4CCOCC4)cc3)C2=O)c1	i	i	i	i	?	i
CN(CC(=O)Nc1ccc2c(c1)OCCO2)S(=O)(=O)c1ccc(F)cc1	i	?	117	i	i	27
O=C1NC(=O)C(=Cc2ccc3ccccc3c2)C(=O)N1	i	?	i	i	?	i
O=C(N/N=C\c1cn(-c2ccccc2)nc1-c1ccccc1)c1ccc2c(c1)OCO2	i	12µM	i	?	i	16
CSCC[C@@H](CO)NC(=O)c1ccc2nc(C3CCCCC3)oc2c1	i	?	i	i	i	i
CCOC(=O)N1CCN(c2ncnc3c2[nH]c2ccc(OC)cc23)CC1	i	?	i	?	i	i
CSc1nc(-c2ccc(Cl)cc2)nn1C(=O)c1ccco1	i	i	65	nt	i	62
CC(C)c1cc(C(=O)Nc2ccc3c(c2)OCO3)no1	i	?	55	i	i	30
Cc1nn(Cc2ccccc2)c(C)c1C=C1C(=O)NC(=O)NC1=O	i	8.3µM	i	i	i	i
Cc1csc2nc(COC(=O)c3ccc(NC(=O)C(C)Oc4ccccc4)cc3)cc(=O)n12 (centres undefined)	nt	nt	nt	nt	i	nt
CN(C)c1ccc(/C=C(\NC(=O)c2ccccc2)C(=O)N/N=C/c2ccc(C(=O)O)cc2)cc1	i	i	i	i	i	i
CC(C)CC(CO)N1CCN(C(=O)c2cccc(C(F)(F)F)c2)CCC1=O (centres undefined)	i	i	i	i	i	i
O=c1cc(-c2ccc3c(c2)OCO3)oc2ccccc12	i	?	i	i	i	21
Cc1ccc(NC(=O)Cn2nc(C(=O)Nc3ccc(C)cc3)ccc2=O)cc1	i	13µM	i	i	i	i
COc1ccc(C(=O)Nc2nc(C)c(C(=O)N(C)C)s2)cc1OC	i	?	i	i	i	30
c1ccc(CSc2nnnn2-c2ccccc2)cc1	i	i	i	nt	i	i
CC1CN(C(=O)CSc2nc(N)cc(N)n2)CC(C)O1 (centres undefined)	nt	i	nt	i	i	nt
COc1ccc(C)cc1S(=O)(=O)N1CC(C)OC(C)C1 (centres undefined)	i	11.7µM	i	i	i	37.9
COC(=O)c1ccc(SCC(=O)NC2CCCCC2)c([N+](=O)[O-])c1	i	i	i	i	i	i
CCSc1nnc(-c2c[nH]c3ccccc23)o1	i	i	88	i	i	44
SMILES	NS1 function inh	Pf growth 96h	Shiga toxin inh	Pf growth 48h	Sm TGR block	CHX counter
CC1=C/C(=C/N(C)C)C(=O)O1	nt	i	i	i	20µM	i
Cc1ccc(Cl)c(N/C=C/C(=O)c2ccccc2)c1	i	i	65.9	i	i	68.2
C=CCc1c(C)[nH]c2ccc(C)cc2c1=O	i	nt	69.9	1.47µM	i	30.8
COc1ccc(-n2nnnc2SCC#CCO)cc1	i	0.47µM	i	i	i	i
Cc1ccc(Cn2c(=O)n(-c3ccc(C)c(C)c3)c(=O)c3c(C)c(C)sc32)cc1	nt	nt	nt	nt	i	nt
CCOc1ccc(N=C2NN=C(c3cc(C)n(CC4CCCO4)c3C)CS2)cc1 (centres undefined)	i	2.08µM	i	?	i	i
O=C(CSc1ncccn1)NCc1ccc(Cl)cc1	i	i	73	i	nt	49
Nc1ccc(C(=O)Oc2ccc([N+](=O)[O-])cc2)c(O)c1	i	i	i	i	28µM	i
Nc1ccc2nn(-c3ccccc3)nc2c1	i	i	97	i	i	53
O=C(C1=C[C@H](c2ccc(C(F)(F)F)cc2)C[C@H](OCc2ccc(CO)cc2)O1)N1CCN(Cc2ccc3c(c2)OCO3)CC1	i	3.7µM	i	?	?	i
COc1cccc(NC(=O)CNCc2ccccc2)c1	i	i	62.3	i	i	28.5
